D1 PAM: potentiators of human D1 dopamine receptor; HEK293 TREx D1 cells, calcium flux, dopamine EC20 potentiation; potentiation, % at 10 µM; 360,000 compounds, 0.036% hits; AID 504651; in the data active = potentiation above about 30%
Target sequence (P21728 whole entry, looked up): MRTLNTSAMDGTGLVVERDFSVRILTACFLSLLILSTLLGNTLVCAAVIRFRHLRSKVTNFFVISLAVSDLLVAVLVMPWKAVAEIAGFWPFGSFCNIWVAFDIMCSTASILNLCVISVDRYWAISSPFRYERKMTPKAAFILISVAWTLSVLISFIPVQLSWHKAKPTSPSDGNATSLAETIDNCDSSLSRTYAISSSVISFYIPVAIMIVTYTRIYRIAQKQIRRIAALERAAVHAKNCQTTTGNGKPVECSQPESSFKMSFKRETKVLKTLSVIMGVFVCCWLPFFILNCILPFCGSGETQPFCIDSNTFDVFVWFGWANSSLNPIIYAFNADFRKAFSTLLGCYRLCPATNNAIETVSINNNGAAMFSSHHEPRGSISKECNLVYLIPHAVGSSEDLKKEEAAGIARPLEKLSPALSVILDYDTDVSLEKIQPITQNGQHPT
D1 ag: human D1 receptor agonism. activation, % at 2 µM. AID 504660. P21728. 360,000 compounds, 1% hits. HEK293 T-REx D1 cells, calcium flux, agonist mode; in the data active = activation above about 30%
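Agonism was scored from calcium flux recorded over 180 s (1 read/s) after pintool compound addition, following a 10-cycle baseline. Cells were inducible force-coupled HEK293 TREx D1, plated overnight at 30 C and loaded with no-wash calcium dye.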
DRD3 antagonist: D3 dopamine receptor (human) antagonism; D3R cells, DiscoveRx beta-arrestin luminescence, antagonist mode; hits give low values; 360,000 compounds, 2.5% hits; P35462; max response, negative = inhibition, %; in the data active = max response below about -50%; inconclusive = no clear call, values can overlap the other calls
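Cells expressing the human receptor were seeded at 1500 cells/well, incubated overnight at 37 degrees C in 5% CO2, then exposed to library compounds with dopamine controls for 90 minutes at 37 degrees C before luminescent detection.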
D1 antagonist: antagonists of human D1 dopamine receptor | AID 504652 | activity change, negative = inhibition, % at 10 µM | 360,000 compounds, 3.2% hits | HEK293 TREx D1 cells, calcium flux, dopamine EC80; hits give low values | P21728; in the data active = activity change below about -30%
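After overnight tetracycline induction at 30 C, force-coupled D1 HEK293 cells took up a no-wash calcium dye at room temperature. Compounds were added and monitored 180 s, and the response to EC80 dopamine was then recorded.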
DRD3 agonist: agonists of human D3 dopamine receptor; max activation, %; P35462; D3R DiscoveRx beta-arrestin cells, luminescence, 90 min; 410,000 compounds, 0.58% hits; in the data active = max activation above about 30%
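Agonist-mode cell screen: cells plated at 1500/well and incubated overnight at 37 °C, then exposed to library compounds for 90 min at 37 °C. Detection reagent was added for 30–60 min at room temperature, and luminescence was read.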
Each line names hits and unclear results; the compound was inactive in the other large screens; ! = not confirmed by another sample. A selection: hits, their analogues and other compounds. The true share with any hit is near 6%.

COc1ccc(N(CC(=O)Nc2cc(C)ccc2C)S(=O)(=O)c2ccc(OC)c(OC)c2)cc1	none (no result: DRD3 antagonist)
CCN(CC(=O)Nc1ccc(NC(C)=O)cc1)CC(=O)Nc1ccc(Cl)c(Cl)c1	DRD3 antagonist -60
c1ccc(COc2ncnc3c2ncn3CCCN2CCN(Cc3cccc4ccccc34)CC2)cc1	DRD3 antagonist -67 (no result: D1 PAM, D1 ag, D1 antagonist)
CCOc1ccc(N(C)S(=O)(=O)c2ccc(C)c(C(=O)NCCc3ccc(OC)cc3)c2)cc1	none
Cc1ccc(C(=O)COC(=O)CNC(=O)C(c2ccccc2)c2ccccc2)cc1[N+](=O)[O-]	DRD3 antagonist -64
COc1ccccc1NC(=S)NCc1ccccc1Cl	none
Cc1ccc(NC(=O)C[n+]2cc(-c3ccc(C)cc3)n3c2CCC3)cc1	DRD3 antagonist -66
CCC(C(=O)NC1CCCC1)n1c(-c2cc3ccccc3[nH]2)nc2ccccc21 (configuration not stated)	none (no result: D1 PAM, D1 ag, D1 antagonist)
O=C1c2ccccc2C(=O)N1CCCCSc1nnnn1-c1ccccc1	D1 ag 71, D1 antagonist -30
CC(C)N1CCc2c(sc(NC(=O)c3ccc4ccccc4c3)c2C(N)=O)C1	none
Cc1cc(C)n2nc(CNS(=O)(=O)c3ccccc3)nc2n1	none (no result: DRD3 antagonist)
CN(C)C(CNC(=O)c1ccc(Cl)c(S(=O)(=O)N2CCCCCC2)c1)c1ccccc1 (configuration not stated)	DRD3 antagonist -81
CC1(C)CSC(=NCc2ccccc2)N1C(=O)c1cccc([N+](=O)[O-])c1	D1 ag 85, D1 antagonist -38
Cc1nc2ccc(S(=O)(=O)Nc3ccc(-c4nc5cccnc5s4)cc3)cc2s1	D1 antagonist -54.5
Cc1cc2oc(=O)cc(C)c2c2occ(-c3ccc(Cl)cc3)c12	none (no result: DRD3 antagonist)
CC1CCCCC1NC(=O)COC(=O)c1c2c(nc3ccccc13)/C(=C/c1ccco1)CC2 (configuration not stated)	none
Cc1c(CNC2CCCCC2)c(C(=O)O)c(C)n1Cc1ccc(Cl)cc1	none (no result: DRD3 antagonist)
C/C(=N/NC(=O)c1ccc2c(c1)OCCO2)c1ccc([N+](=O)[O-])cc1	D1 antagonist -52
O=C(/C=C/c1cn(CC(O)CN2CCCCC2)c2ccccc12)c1ccccc1 (configuration not stated)	D1 ag 31, DRD3 antagonist inconclusive, D1 antagonist -50
CCCN(CCC)CCCNC(=O)C1CCN(c2nc3ccc(CC)cc3s2)CC1	D1 ag 30, D1 antagonist -31 (no result: DRD3 antagonist)
Cc1ccc(Cl)cc1N1CCN(C(=O)c2cc(S(=O)(=O)N3CCCCC3)cn2C)CC1	none (no result: DRD3 antagonist)
COc1ccc(NC(=O)Cc2ccc(Cl)c(Cl)c2)cn1	none
C=CCn1c(SCc2c(C)noc2C)nc2cc(C(=O)O)ccc2c1=O	DRD3 agonist 36
CCOc1ccc(C(=O)Nc2onc3c2CCCC3)cc1	none (no result: DRD3 antagonist)
CN(C)CCNC(=O)Cn1c(=O)c2cccn2c2ccc(F)cc21	D1 ag 37!
CCN(CC)C(=O)N1c2ccccc2C=Cc2ccccc21	none
CCCCCCN1CCN(C2CN(Cc3ccc([N+](=O)[O-])cc3)S(=O)(=O)C2)CC1 (configuration not stated)	DRD3 antagonist inconclusive (no result: D1 PAM, D1 ag, D1 antagonist)
CCOC(=O)c1ccc(CN(Cc2ccc(Cl)cc2Cl)S(=O)(=O)c2ccc(F)c(C)c2)cc1	D1 ag 45, D1 antagonist -32 (no result: DRD3 antagonist)
O=C(ONC(=O)C1CCCCC1C(=O)NOC(=O)c1ccccc1)c1ccccc1 (configuration not stated)	DRD3 agonist 82 (no result: D1 PAM, D1 ag, D1 antagonist)
Nc1c(N2CCCC2)c2ccccc2oc1=O	DRD3 agonist 44
CO[C@@H]1[C@@H](O[C@@H]2O[C@H](C)[C@@H](O[C@H]3C[C@@](C)(O)[C@@H](O)[C@H](C)O3)[C@H](N(C)C)[C@H]2O)[C@@H](CC=O)C[C@@H](C)[C@@H](O[C@@H]2CC[C@H](N(C)C)[C@@H](C)O2)/C=C/C=C/C[C@@H](C)OC(=O)C[C@H]1O	none (no result: D1 PAM, D1 ag, DRD3 antagonist, D1 antagonist)
Cc1cc(C(=O)NN=C2CC(=O)CC(C)(C)C2)c(C)o1	none (no result: D1 PAM, D1 ag, D1 antagonist)
O=C(C1=C[C@H](c2ccc(Br)cc2)C[C@H](OCc2ccc(CO)cc2)O1)N1CCOCC1	DRD3 antagonist inconclusive, D1 antagonist -33
O=C1c2ccccc2C(=O)N1OCCOCCOCCON1C(=O)c2ccccc2C1=O	none
CC(C)(Cc1nc2ccccc2[nH]1)c1nc2ccccc2[nH]1	none (no result: D1 PAM, D1 ag, D1 antagonist)
CC(C)(C)c1ccc(OCC(=O)NC(Cc2c[nH]c3ccccc23)C(=O)O)cc1 (configuration not stated)	D1 ag 49 (no result: DRD3 antagonist)
CN(C)CCCOC(=O)c1ccc(Cl)cc1Cl	DRD3 antagonist inconclusive
CCN1CCCC1CNC(=O)c1ccc2c(c1)N(Cc1ccccc1F)C(=O)c1ccccc1S2(=O)=O (configuration not stated)	none
COCCCNCCOCCOc1ccc(C)cc1[N+](=O)[O-]	DRD3 antagonist -54
CCCn1cc(SCC(=O)Nc2cc(C)on2)c2ccccc21	none
CC1CC(C)CN(S(=O)(=O)c2ccc3c(c2)CC(C)N3C(=O)C2CC2)C1 (configuration not stated)	DRD3 antagonist -109.5
CC(c1nc2ccccc2o1)N1C(=O)c2ccccc2C1=O (configuration not stated)	DRD3 antagonist -53
COc1ccc(C[C@H]2CN3C(=NC[C@@H]3Cc3ccc(O)cc3)N2CCNC(=O)c2ccc(C)c(Br)c2)cc1	DRD3 antagonist -98.4
CSc1nc(N)c2c3c(sc2n1)CN(C)CC3	DRD3 antagonist -52
CSCCC(NS(=O)(=O)c1ccc2c(c1)oc(=O)n2C)C(=O)NCc1ccc(F)cc1 (configuration not stated)	none (no result: DRD3 antagonist)
CC(/C=N/Nc1nc2ccccc2[nH]1)=C\c1ccccc1	D1 antagonist -42
Cc1cccc(CNC(=O)C2CCN(c3nc4ccc(Cl)cc4[nH]3)CC2)c1	D1 ag 42 (no result: DRD3 antagonist)
CC1=C(C(=O)N(C(C)C)C(C)C)CC(CC(=O)NC2CCCC2)C(=O)N1Cc1ccc(C(C)(C)C)cc1 (configuration not stated)	DRD3 antagonist inconclusive (no result: D1 PAM, D1 ag, D1 antagonist)
Cc1cccc(-c2nnn3c2nc(NCc2ccccc2)c2ccccc23)c1	none (no result: DRD3 antagonist)
CCOC(=O)NN1C(=O)c2ccccc2NC1c1ccccn1 (configuration not stated)	D1 antagonist -30
CCOc1ccc(-n2c(=S)sc3c(=O)[nH]c(SCC(=O)NC4CCCCC4)nc32)cc1	none (no result: D1 PAM, D1 ag, D1 antagonist)
CCO[C@H]1OC(C(=O)NC2CC2)=C[C@@H](c2ccc(Br)cc2)[C@@H]1CCCO	DRD3 antagonist inconclusive, D1 antagonist -58.8
Cc1ccc(-n2c(COCC(=O)O)nc3cccnc32)cc1	none (no result: DRD3 antagonist)
